# An excerpt weighted towards active compounds, which were near 3.3% of everything screened.
# NOD2 RIPK2 PPI: NOD2-RIPK2 binding disruptors in cells, primary screen, fluorescence, CHO cells, BLA complementation; Receptor-interacting serine/threonine-protein kinase 2 (Homo sapiens), O43353; CCF4 ratio; inhibition, % at 4.98 µM; 360,000 compounds, 0.38% hits; AID 624267, 2012; in the data active = inhibition above about 21%
# rCAG binder-1: binders of r(CAG) RNA repeats, primary screen, biochemical, fluorescence; inhibition, % at 3 µM; r(CAG) RNA repeat, TO-PRO-1 dye displacement fluorescence; AID 651821, 2012; 370,000 compounds, 1.3% hits;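 active = inhibition above the plate cutoff, the mean of all test compounds on that plate plus 3 SD, cut at about 35% in these data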;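 note: higher means more dye released from RNA so lower well fluorescence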
# ABHD5-PLIN5 inh: ABHD5-PLIN5 interaction inhibitors, primary screen, cell lysate, split luciferase complementation, luminescence | Perilipin-5 (Homo sapiens) + 1-acylglycerol-3-phosphate O-acyltransferase ABHD5 (Homo … | Split G. princeps luciferase complementation, 4 h | inhibition, % at 4 µM | 360,000 compounds, 0.78% hits | AID 602281, 2012;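 active = inhibition above the mean inhibition across every tested compound plus 3 SD, cut at about 22% in these data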
# Target sequence (Q00G26 whole entry, looked up): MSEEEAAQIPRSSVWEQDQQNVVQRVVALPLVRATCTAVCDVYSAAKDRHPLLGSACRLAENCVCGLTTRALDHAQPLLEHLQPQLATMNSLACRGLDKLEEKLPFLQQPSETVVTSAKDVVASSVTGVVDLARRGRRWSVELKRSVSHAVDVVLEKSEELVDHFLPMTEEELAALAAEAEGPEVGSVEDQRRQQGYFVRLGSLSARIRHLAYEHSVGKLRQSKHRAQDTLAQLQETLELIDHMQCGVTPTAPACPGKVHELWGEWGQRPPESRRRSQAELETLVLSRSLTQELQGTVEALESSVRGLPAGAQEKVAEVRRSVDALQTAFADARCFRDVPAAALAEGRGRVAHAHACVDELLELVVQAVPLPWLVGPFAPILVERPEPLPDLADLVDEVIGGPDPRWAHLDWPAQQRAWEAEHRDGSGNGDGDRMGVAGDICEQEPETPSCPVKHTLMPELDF
# Target sequence (Q8WTS1 whole entry, looked up): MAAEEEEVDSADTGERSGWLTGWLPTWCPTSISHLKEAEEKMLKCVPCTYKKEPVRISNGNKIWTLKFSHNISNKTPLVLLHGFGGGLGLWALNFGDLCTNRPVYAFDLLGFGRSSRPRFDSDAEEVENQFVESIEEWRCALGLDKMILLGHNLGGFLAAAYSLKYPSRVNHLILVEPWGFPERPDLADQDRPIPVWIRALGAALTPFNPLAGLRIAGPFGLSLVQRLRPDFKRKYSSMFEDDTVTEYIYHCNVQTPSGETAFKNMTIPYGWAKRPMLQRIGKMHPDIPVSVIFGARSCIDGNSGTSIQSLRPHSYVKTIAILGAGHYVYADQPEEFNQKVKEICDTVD
# TLR4-MyD88 BLA: inhibitors of TLR4-MyD88 association in cells, primary screen, cell-based, HeLa CL3-4, BLA complementation, FRET ratio; Toll-like receptor 4 (Homo sapiens) + Myeloid differentiation primary response protein …; HeLa CL3-4 TLR4/MyD88 BLA complementation; inhibition, % at 8.4 µM; 200,000 compounds, 0.18% hits; AID 861, 2007; in the data active = inhibition above about 25%
# PRMT1 FP inh: PRMT1 methyltransferase inhibitors, primary screen, biochemical, fluorescence polarization | 370,000 compounds, 1.3% hits | Protein arginine N-methyltransferase 1 (Homo sapiens), Q99873 | inhibition, % at 2.79 µM | recombinant PRMT1, activity-based probe fluorescence polarization;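 active = inhibition above about 21% made by adding two undisclosed values, limit read from the data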
# TLR9-MyD88 block: inhibitors of TLR9-MyD88 association in cells, primary screen, cell-based, CHO, BLA complementation, fluorescence; inhibition, % at 4.98 µM; CCF4 FRET ratio; 340,000 compounds, 0.21% hits; AID 504734, 2011;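 active = inhibition above the mean over all tested compounds plus 3 SD, cut at about 21% in these data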
# rCAG bind conf: small molecules binding CAG repeat RNA – biochemical, fluorescence, confirmation; r(CAG) RNA repeat, TO-PRO-1 dye displacement fluorescence; inhibition, % at 3 µM; 4,300 compounds, 70% hits; shares compounds with rCAG binder-1;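 active = inhibition above a per-plate cutoff, the mean inhibition of sample wells plus 3 SD, cut at about 35% in these data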;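 note: loss of TO-PRO-1 fluorescence as compound displaces dye from 1x1 AA loop RNA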
# DNA CAG counter: displacement of TO-PRO-1 from CAG DNA duplex, counter-screen for rCAG RNA repeat binder project, biochemical, fluorescence, TO-PRO-1 dye, d(CAG) DNA oligo; shares compounds with rCAG binder-1; d(CAG) DNA oligo TO-PRO-1 dye displacement; 4,300 compounds, 94% hits; inhibition, % at 3 µM;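 active = inhibition above its plate's cutoff, the mean test-well inhibition plus 3 SD, cut at about 4.8% in these data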;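 note: hits displace the dye from DNA and so lower well fluorescence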
# dCAG dye DR: inhibitors of DNA CAG/GTC TO-PRO-1 complex, dose response, counter-screen for rCAG RNA repeat binder project, biochemical, fluorescence, TO-PRO-1 dye. shares compounds with rCAG binder-1. DNA CAG/GTC duplex TO-PRO-1 dye displacement fluorescence. IC50, µM. 250 compounds, 20% hits; in the data active = IC50 below about 10 µM
# dCAG DNA bind: TO-PRO-1 dye complex inhibitors on d(CAG) DNA, dose response, counter-screen, biochemical, fluorescence, late stage. shares compounds with rCAG binder-1. IC50, µM. 30 compounds, 80% hits. d(CAG) DNA duplex TO-PRO-1 dye displacement
# rCAG binder-2: molecules binding r(CAG) RNA repeats, late stage dose response, late-stage follow-up, biochemical, fluorescence, dose response, powder samples; shares compounds with rCAG binder-1; r(CAG) RNA TO-PRO-1 dye displacement; IC50, µM; 30 compounds, 100% hits
# Numbers stand for hits; 0 = inactive; - = not tested or not shown. Unless noted, the rule behind the calls is not given here.
SMILES,NOD2 RIPK2 PPI,rCAG binder-1,ABHD5-PLIN5 inh,TLR4-MyD88 BLA,PRMT1 FP inh,TLR9-MyD88 block,rCAG bind conf,DNA CAG counter,others
Cc1cnc(-c2nc3ccccc3n2C(C(=O)NC(C)(C)C)c2ccccc2)cn1 (centres undefined),0,0,0,-,0,-,-,-,
CC(/C=C1\SC(=S)N(C(C(=O)O)C(C)C)C1=O)=C\c1ccccc1 (centres undefined),0,71.9,0,0,0,0,75.2,31.5,dCAG dye DR=0
CCOc1cc(/C=N/Nc2ccc(S(=O)(=O)Nc3ccccc3C(=O)O)cc2[N+](=O)[O-])cc(Cl)c1O,0,67,0,-,0,0,93,73,
O=C(c1nc[nH]c1C(=O)N1CCN(c2ccccc2)CC1)N1CCN(c2ccccc2)CC1,0,0,0,-,0,0,-,-,
COc1cc(CNn2cn[nH]c2=S)cc(Cl)c1OCc1ccccc1,0,0,0,0,0,0,-,-,
CCCCCCCCN1[C@@H](CC(=O)O)c2ccc(C(F)(F)F)cc2S1(=O)=O,0,52.3,0,-,0,0,0,0,
CC(=O)Nc1ccc(C=NNc2ccc([N+](=O)[O-])cc2S(=O)(=O)Nc2ccccc2C(=O)O)cc1,0,57,0,-,0,0,89,65,
O=C(Nc1cccc(Br)c1)c1ccc2nc(N3C(=O)CCC3=O)sc2c1,0,44.0,0,0,0,0,0,9.7,
CCOc1ccc(C(=S)N2CCCC2)cc1,0,0,0,0,0,0,-,-,
O=C(COc1ccccc1/C=C1\SC(=S)NC1=O)Nc1ccc(F)cc1,0,39,0,-,0,0,71,32,dCAG dye DR=0;dCAG DNA bind=2.8;rCAG binder-2=1.1
NNC(=O)c1ccc(COCC(F)(F)F)cc1,0,0,0,-,0,0,-,-,
O=[N+]([O-])c1ccc(Cl)c(S(=O)(=O)Nc2cccc(-c3ccc(N4CCCC4)nn3)c2)c1,0,47.1,0,-,0,0,51.6,18.4,
C=CCOC(=O)COc1ccc2c3c(c(=O)oc2c1)CCCC3,0,0,0,-,0,0,-,-,
CCOC(=O)C1=C(C)N2C(=C(C#N)[C@@H]1c1ccc(C(=O)OC)cc1)SC[C@@]2(O)C(C)(C)C,0,0,0,0,0,0,-,-,
CCN(CC)CCCNC(=O)CSc1nnc(-c2ccncc2)n1-c1ccc(OC)cc1,-,0,-,-,0,-,-,-,
Cc1ccc(C(=O)O)cc1NC(=S)NC(=O)c1ccc(-c2ccc(Cl)cc2)o1,0,0,0,-,0,0,-,-,
Cc1ccc(NC(=O)C2CCN(S(=O)(=O)c3c(C)noc3/C=C/c3ccco3)CC2)nc1,0,0,0,0,0,0,-,-,
CCOc1ccc(Oc2ccc(NS(=O)(=O)c3ccc(CCC(=O)O)cc3)cc2)cc1,0,43,0,-,0,0,38,11,
CC(C)CCNc1nc(N)c([N+](=O)[O-])c(N2CCCCCC2)n1,0,0,0,-,0,0,-,-,
O=C(CSc1nc2ccccc2n1CCc1ccccc1)c1ccc(O)c(O)c1,0,61,0,0,0,0,64,38,
CC(C)(C)NC(=O)C(c1ccc(C(F)(F)F)cc1)n1c(=O)c(-c2ccccc2)nc2ccccc21 (centres undefined),0,0,0,-,0,-,-,-,
CCc1nnc(NS(=O)(=O)c2ccc(NC(=S)NC(=O)c3ccc(Br)cc3)cc2)s1,0,83,0,0,0,0,80,49,
O=C(O)CC(NC(=O)C1c2ccccc2Oc2ccccc21)c1ccc(Cl)cc1 (centres undefined),0,39.1,0,0,0,0,0,0,
CC(C)(Oc1ccc(Cl)cc1)C(=O)NC1=NN(c2ccccc2)C(=O)C1,0,74,0,0,0,0,0,12,
COc1ccc(S(=O)(=O)NC(=O)C2(C)CCN2C(=O)Cc2ccc(C(C)(C)C)cc2)cc1 (centres undefined),0,42,0,-,0,-,0,4.8,
SMILES,NOD2 RIPK2 PPI,rCAG binder-1,ABHD5-PLIN5 inh,TLR4-MyD88 BLA,PRMT1 FP inh,TLR9-MyD88 block,rCAG bind conf,DNA CAG counter,others
CC(C)=CCC[C@H](C)CC1Cc2[nH]c(=S)[nH]c(=O)c2C(c2ccc(F)cc2)O1 (some centres undefined),0,0,0,-,0,-,-,-,
Cc1n[nH]c(C)c1S(=O)(=O)N1CCN(C(=O)c2ccco2)CC1,0,0,0,0,0,0,-,-,
O=C(O)c1ccccc1NC(=O)C(Cc1ccccc1)N1C(=O)c2ccccc2C1=O (centres undefined),0,42.1,0,-,0,0,48.9,12.4,
O=C(NC(=S)Nc1ccc(Cl)c(C(=O)O)c1)c1cccc(COc2ccccc2)c1,0,71,0,-,0,0,67,30,
COc1ccc(N(C(C)=O)S(=O)(=O)c2cc(OC)ccc2OC)cc1,0,0,0,0,0,0,-,-,
O=C(O)CC1S/C(=N/N=C/c2ccc(-c3ccc(Cl)c([N+](=O)[O-])c3)o2)NC1=O (centres undefined),0,35.1,0,0,0,0,0,8.0,
N#Cc1c(N)c(C#N)c(-c2ccc(O)cc2)c2c1CCCC2,0,0,0,0,0,0,-,-,
CC1CCc2nc3ccc(S(=O)(=O)N4CCC(C(=O)NC(C)c5ccccc5)CC4)cc3c(C(=O)O)c2C1 (centres undefined),0,38,0,-,0,0,45,14,
O=C(O)/C(=C\c1ccc(Br)cc1)c1ccc(S(=O)(=O)N2CCCCC2)s1,0,47,0,0,0,0,67,25,dCAG dye DR=0;dCAG DNA bind=8.3;rCAG binder-2=2.8
O=C(CSc1nc(-c2ccccc2)nc2c1Cc1ccccc1O2)Nc1ccccc1,-,-,-,0,-,-,-,-,

# Source: PubChem BioAssay (The Scripps Research Institute Molecular Screening Center)
